# Rows were chosen to be rich in hits. Some 28% of all compounds tested hit in one or more screens of this group.
# CYP2C19 act: cytochrome P450 2C19 (human) activation. P33261. 96,000 tested, under 10 active. recombinant CYP2C19, luciferin-H EGE luminescence; stronger effect = higher value; 0 = fully inhibited enzyme, 1 = untreated enzyme. activation factor at 5 µM;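 active = activation factor of at least 2 at 5 µM in the primary screen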;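 also: 0 = wells with 2.5 mM tranylcypromine and 1 = vehicle-only wells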
# CYP2C9 act: activators of human CYP2C9; recombinant CYP2C9, luciferin-H conversion, luminescence; stronger effect = higher value; factor 1 = untreated enzyme, 0 = blocked; activation factor at 5 µM; 1.4% of 96,000 active;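 active = activation factor of 2 or more for CYP2C9 at a 5 µM dose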;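 also: 0 = sulfaphenazole-blocked wells and 1 = vehicle-only wells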
# Target sequence (P11712 whole entry, looked up): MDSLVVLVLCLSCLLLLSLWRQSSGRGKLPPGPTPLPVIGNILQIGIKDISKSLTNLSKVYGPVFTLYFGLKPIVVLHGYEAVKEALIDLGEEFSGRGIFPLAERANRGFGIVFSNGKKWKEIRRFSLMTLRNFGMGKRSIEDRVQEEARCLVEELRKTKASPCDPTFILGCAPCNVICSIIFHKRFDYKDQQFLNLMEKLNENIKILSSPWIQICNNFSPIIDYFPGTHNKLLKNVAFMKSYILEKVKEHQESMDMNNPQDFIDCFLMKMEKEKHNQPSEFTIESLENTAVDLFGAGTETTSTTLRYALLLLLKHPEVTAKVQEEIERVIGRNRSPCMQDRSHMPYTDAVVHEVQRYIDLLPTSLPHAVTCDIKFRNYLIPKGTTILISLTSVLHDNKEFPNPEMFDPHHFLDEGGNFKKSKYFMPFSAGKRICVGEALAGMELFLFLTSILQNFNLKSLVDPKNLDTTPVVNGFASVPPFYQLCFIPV
# PLK1 kinase inh: PLK1 (human) kinase inhibition; P53350; recombinant PLK1 kinase, TR-FRET peptide phosphorylation; inhibition, % at 10 µM; 0.53% of 97,000 active;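 active = inhibition of 50% or more in the single-concentration screen; inactive = inhibition below 50%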;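 also: 0% = DMSO max control and 100% = H-89 dihydrochloride min control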
# Plk1 PBD FP: Plk1 (human) PBD binding inhibition | 0.13% of 97,000 active | AID 693 | P53350 | inhibition, %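 (tested at about 20 µM)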 | Plk1 PBD phosphopeptide binding, fluorescence polarization; in the data active = inhibition above about 34%, passing the limit was not always enough
# CYP2C19 inhib: inhibitors of human CYP2C19; 21% of 96,000 active; AID 778; P33261; CYP2C19 Supersomes, luciferin-H EGE luminescence, 30 min; inhibition, % at 5 µM;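 active = CYP2C19 inhibition above a set limit at 5 µM in the primary screen, cut at about 50% in these data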;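 also: plate controls were negative control wells for no effect and 2.5 mM tranylcypromine positive control for full effect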
# CYP2C9 inh: inhibitors of human CYP2C9 | P11712 | CYP2C9 Supersomes, luciferin-H conversion, luminescence | inhibition, % at 5 µM | 20% of 96,000 active;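 active = blocking of liver enzyme CYP2C9 beyond about 50% at 5 µM, limit read from the data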
# * hit, by the source's call; . = not tested or not shown.
SMILES,CYP2C19 act,CYP2C9 act,PLK1 kinase inh,Plk1 PBD FP,CYP2C19 inhib,CYP2C9 inh
CCc1nc(N)c(C#N)c(-c2ccccc2OC)c1C,0.3,1,-4,-4,70*,-4
CNC(=O)c1ccccc1NC(=O)c1cccc(S(=O)(=O)N2CCC(C)CC2)c1,0.1,0.3,.,.,90*,73*
CCN1CCN(Cc2c(C)[nH]c3ccc(OC)cc3c2=O)CC1,0.9,1.1,1,-10,8,-10
Cc1onc(-c2ccccc2Cl)c1C(=O)N1C=CC(C(F)(F)Cl)=NCC1,0.4,0.7,-9,-14,56*,32
O=C(O)CSC1CC(=O)N(c2ccc(Cl)c(Cl)c2)C1=O (stereo not given),0.4,0.7,-7,-13,64*,33
O=c1cc(N2CCc3ccccc32)[nH]c(=O)n1Cc1ccc(F)cc1,0.9,0.9,-14,14,11,14
Cc1ccc(NC(=O)c2cccc(N3C(=O)CCC3=O)c2)nc1,1.2,1,-9,4,-24,-1
Cc1[nH]c2ccccc2c1C(=O)COC(=O)C1CC(=O)N(Cc2ccco2)C1 (stereo not given),0.4,0.9,7,-15,56*,11
COC(=O)C1CCN(C(=O)Cc2ccc(Br)cc2)CC1,0.1,0.8,-8,-9,90*,19
O=C(c1noc2c1CCc1ccccc1-2)N1CCc2ccccc2C1,0.4,1.7,.,.,60*,-74
CC(C)C(C)(C#N)NC(=O)CSc1nnc(C(F)(F)F)n1C (stereo not given),1,0.9,-10,-20,4,5
CCOC(=O)c1c(C)[nH]c(C(=O)CSc2ccc(Cl)cc2)c1C,0.7,0.3,3,-4,29,71*
Cc1cccc(NC(=O)Cn2cnc3ccc(S(=O)(=O)N4CCC(C)CC4)cc3c2=O)n1,1,0.7,5,-8,2,31
Cc1cc(N2CCN(c3ccc(F)cc3)CC2)nc2cc(O)ccc12,0.7,3.2*,-16,-22,31,-219
CC(=O)Nc1ccc(N2C(=O)CC(N3CCN(Cc4ccc5c(c4)OCO5)CC3)C2=O)cc1 (stereo not given),.,.,-11,-1,.,.
COc1ccccc1NC(=O)CCC(=O)Nc1nnc(C(F)(F)F)s1,1,0.3,2,14,-4,72*
COC(=O)C1=C(C(=O)c2ccccc2)C(c2cccs2)n2nnnc2N1 (stereo not given),1,0.9,-14,10,-3,12
COC(=O)c1ccc(CNC(=O)CNc2cc(C(F)(F)F)ccc2N2CCOCC2)cc1,0.5,0,.,.,45,95*
Oc1ccc2oc3c(c2c1/C=N/n1cnnc1)CCCC3,0.5,0.4,-12,10,48,63*
CCCc1[nH]nc2c1C1(CCOC1C)C(C#N)=C(N)O2 (stereo not given),0.8,0.9,-1,1,20,7
Cc1cc(N2CCN(S(=O)(=O)c3ccc4c(c3)OCCO4)CC2)n2ncnc2n1,0.8,1,3,0,16,3
O=C(COC(=O)c1ccccc1OCc1ccc(Cl)cc1)NC1CC1,0.3,0.4,0,-20,75*,62*
COc1ccc(C(=O)NC(C)(C)C)cc1S(=O)(=O)N1CCCC1,0.9,0.5,-7,-23,10,53*
Cc1ccc(C)c(NS(=O)(=O)c2cc(C(=O)NCc3ccco3)ccc2C)c1,0.4,0.2,-39,4,60*,83*
O=C(Nc1cc(C(F)(F)F)ccc1N1CCOCC1)c1c(F)c(F)c(F)c(F)c1F,1,1,-16,20,2,-1
SMILES,CYP2C19 act,CYP2C9 act,PLK1 kinase inh,Plk1 PBD FP,CYP2C19 inhib,CYP2C9 inh
CCCCOc1ccc(OCCNS(=O)(=O)N(C)C)cc1,0.5,0.6,-3,0,54*,40
COc1ccccc1C(=O)Nc1ccc2c(c1)nc(CCNC(C)=O)n2C,0.9,1,-1,-6,13,-3
N#CC1=C(N)NC(SCC(=O)c2ccc(Cl)cc2)=C(C#N)C12CCCC2,0,0,-9,17,100*,97*
N#Cc1c2ncn(CC(=O)c3ccc(Br)cc3)c(=O)c2c2n1CCC2,0.7,1.1,-3,8,34,-12
Cc1ccc(/C=N/n2c(COc3ccccc3)n[nH]c2=S)s1,0.9,0.2,-5,13,15,77*
Cc1ccc(CNC(=O)CCNS(=O)(=O)c2ccc(C)cc2)cc1,0.9,1.7,3,-19,9,-71
O=S(=O)(NCCc1ccncc1)c1cc(Br)ccc1F,0.1,0.5,-5,-2,89*,51*
COC(=O)c1c(C)[nH]c(C(=O)C(C)Sc2nnc(-c3cc(OC)c(OC)c(OC)c3)o2)c1C (stereo not given),0.6,0.3,-1,2,40,72*
CN1CCN(Cc2nc3c(c(=O)[nH]c(=O)n3C)n2Cc2c(F)cccc2Cl)CC1,1.2,1.1,.,.,-16,-11
COCCNC(=O)CSc1nc(-c2ccccc2)cs1,0.8,0.9,-8,-12,22,6
Cc1cc(C(=O)NCCCn2ccnc2)sc1-c1ccccc1,0,0.1,-5,0,97*,89*
Clc1ccc(Br)cc1-c1nc(-c2ccncc2)no1,0.1,0.5,-12,2,89*,50*
Cn1ccnc1SCC(=O)NC12CC3CC(CC(C3)C1)C2,0.1,0.9,-8,36,92*,5
CCn1c2ccccc2c2nnc(SCCCn3c(=O)[nH]c4ccccc43)nc21,0.2,0.1,-9,11,78*,88*
CCCCN(Cc1ccccc1)C(=O)c1cnc2n(c1=O)CCS2,1.1,1,-11,14,-10,2
Cc1ccc(C)c(NC(=O)CSc2nnc(CCNC(=O)OC(C)(C)C)o2)c1,0.2,0.7,-1,4,80*,34
CCOC(=O)C1=C(CSc2nc3c(cc2C#N)CN(C)CC3)OC(N)=C(C#N)C1c1ccccc1 (stereo not given),0.6,0.6,-4,2,43,41
Cc1cccc(C(=O)n2c(=S)nc3ccccn32)c1,0.6,1,-9,-16,36,-2
COc1ccc(NCC(=O)Nc2ccccc2C#N)cc1Cl,0.1,0.4,-18,3,95*,59*
Cc1ccc(C2OCC3(CO)COC(c4ccc(C)cc4)N23)cc1 (stereo not given),0.3,0.6,3,-2,72*,41
O=C(Nc1cc(C(F)(F)F)ccc1N1CCOCC1)c1cccnc1Cl,0.7,0.9,-1,6,34,9
COc1cc2c(cc1OC)C(=O)CC(C)S2 (stereo not given),1,1.2,-1,2,1,-24
COC(=O)/C=c1/s/c(=C(\C#N)C(=O)NCc2ccco2)n(-c2ccc(C)cc2)c1=O,0.9,1,-4,33,12,0
CCOC(=O)C1=C(C)NC(=O)NC1c1c(OCC(=O)N2CCCCC2)ccc2ccccc12 (stereo not given),0.2,0.2,2,-15,76*,83*
CCc1ccccc1NC(=O)c1cnc2scc(C)n2c1=O,.,.,-13,2,.,.
c1ccc(-c2ccccc2OCCn2cncn2)cc1,0,1.8,2,5,97*,-80
O=C(COC(=O)c1ccccc1)Nc1ccccc1N1CCOCC1,.,.,-11,-5,.,.
O=c1ccc2cc(S(=O)(=O)N3CCN(c4cc(Cl)ccc4Cl)CC3)ccc2o1,0.3,0.1,-8,5,74*,88*
Cc1ccc(Cn2nc(C)c3cc(C(=O)OCC(N)=O)sc32)cc1,1,0.7,0,-6,0,31

# Assay outcomes as filed in PubChem BioAssay.
